# Results published in PubChem BioAssay (EPA / NIEHS).
# Records with an inconclusive call do not appear. The source made the active and inactive calls. Rule for the calls, unless noted: active = hit-call score of the fitted dose curve at least 0.9, where 1 is the maximum; inactive = score below 0.9.
# Key:
# [1] = read-out: Interleukin-8 (IL8), CXCL8 (gene 3576); experiment: BSK_3C_IL8: BioMAP Diversity Plus: 3C Assay for Interleukin-8 (IL8) Biomarker Activity (AID 2283020); conditions: primary human endothelial cells (HUVEC); actives raise or lower the signal
# Procedure, shortened: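 ELISA read-out of IL-8 from human umbilical vein endothelium, measured 24 h after chemical dosing. Activity is expressed relative to DMSO negative control, with both increases and decreases fitted.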
# [2] = read-out: Monokine induced gamma interferon (MIG), CXCL9 (gene 4283); experiment: BSK_3C_MIG: BioMAP Diversity Plus: 3C Assay for Monokine induced gamma interferon (MIG) Biomarker Activity (AID 2283021); conditions: primary human endothelial cells (HUVEC); actives raise or lower the signal
# Procedure, shortened: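 Read-out is ELISA detection of MIG on human umbilical vein endothelial cells, taken 24 h after dosing. Gain or loss of signal was scored relative to DMSO controls using bidirectional curve fitting.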
# [3] = molecular target: human Vitamin D Receptor (VDR), VDR (gene 7421) (UniProt P11473); experiment: ATG_VDR_TRANS: Attagene TRANS-FACTORIAL HepG2 Assay for human Vitamin D Receptor (VDR) (AID 2283022; active = hit-call score of the fitted dose curve at least 0.9, where 1 is the maximum)
# Procedure, shortened: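 Steps: transfect HepG2 with GAL4-UAS-driven reporter constructs; dose compounds 24 h; isolate RNA, reverse-transcribe, PCR-amplify with 6-FAM-labelled primer extension and HpaI digestion; quantify fragments by capillary electrophoresis relative to DMSO.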
# [4] = BSK_3C_SRB: Viability Assessment in the BioMAP Diversity Plus: 3C Assay (AID 2283023); conditions: primary human endothelial cells (HUVEC);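 note: fitted both ways against DMSO so a hit may be signal rise or drop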
# Procedure, shortened: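 Absorbance at 560 nm of sulforhodamine B-stained (0.1%) total protein served as a cytotoxicity readout in human umbilical vein endothelial cells, 24 h after chemical treatment. Signal was fitted bidirectionally relative to DMSO.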
# [5] = read-out: Matrix Metallopeptidase 1 (MMP1), MMP1 (gene 4312); experiment: BSK_BE3C_MMP1: BioMAP Diversity Plus: BE3C Assay for Matrix Metallopeptidase 1 (MMP1) Biomarker Activity (AID 2283024); conditions: primary human bronchial epithelial cells; actives raise or lower the signal
# Procedure, shortened: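 Human bronchial epithelial cells (BE3C system) exposed to compound for 24 h; MMP1 then quantified by ELISA. Activity was fitted in both directions relative to DMSO.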
# [6] = BSK_3C_Vis: BioMAP Diversity Plus: 3C Assay for Morphology Visualization (AID 2283025); conditions: primary human endothelial cells (HUVEC);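 note: fitted both ways so gain or loss versus DMSO counts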
# Procedure, shortened: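 Chemicals were added to primary human umbilical vein endothelium, cells were incubated 24 h, and morphology was then visualized by light microscopy. Gain or loss of signal was fitted bidirectionally relative to DMSO.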
# [7] = read-out: Pselectin, SELP (gene 6403); experiment: BSK_4H_Pselectin: BioMAP Diversity Plus: 4H Assay for Pselectin Biomarker Activity (AID 2283026); conditions: primary human endothelial cells (HUVEC); actives raise or lower the signal
# Procedure, shortened: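 ELISA read-out of P-selectin on human umbilical vein endothelium after 24 h of dosing. Values derive from bidirectional fitting relative to DMSO. Parallel SRB protein staining flagged overt cytotoxicity.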
# [8] = BSK_4H_SRB: Viability Assessment in the BioMAP Diversity Plus: 4H Assay (AID 2283027); conditions: primary human endothelial cells (HUVEC);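 note: cells exposed to compound for 24 h before staining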
# Procedure, shortened: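 Human umbilical vein endothelial cells, 24 h after chemical dosing; total protein measured by 0.1% sulforhodamine B staining after 10% TCA fixation, read at 560 nm. Bidirectional fitting against DMSO.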
# [9] = BSK_BE3C_SRB: Viability Assessment in the BioMAP Diversity Plus: BE3C Assay (AID 2283028); conditions: primary human bronchial epithelial cells
# Procedure, shortened: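 Cells (human bronchial epithelial, primary) are treated with chemicals, and after 24 h the parallel cultures are fixed in 10% TCA. These are then stained with 0.1% SRB and read at 560 nm. Gain or loss of signal is fitted relative to DMSO.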
# [10] = read-out: Thrombomodulin, THBD (gene 7056); experiment: BSK_3C_Thrombomodulin: BioMAP Diversity Plus: 3C Assay for Thrombomodulin Biomarker Activity (AID 2283029); conditions: primary human endothelial cells (HUVEC); actives raise or lower the signal
# Procedure, shortened: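 Read-out is ELISA of thrombomodulin on human umbilical vein endothelium 24 h after chemical dosing. Gain or loss of signal is scored relative to DMSO. Overt cytotoxicity is checked in parallel cultures by sulforhodamine B staining.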
# [11] = read-out: Urokinase-type plasminogen activator receptor (uPAR), PLAUR (gene 5329); experiment: BSK_4H_uPAR: BioMAP Diversity Plus: 4H Assay for Urokinase-type plasminogen activator receptor (uPAR) Biomarker Activity (AID 2283030); conditions: primary human endothelial cells (HUVEC); actives raise or lower the signal
# Procedure, shortened: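 Cell-surface uPAR ELISA signal, measured 24 h after dosing human umbilical vein endothelial cells, was analyzed with bidirectional fitting relative to DMSO. Parallel SRB staining of total protein tracked overt cytotoxicity.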
# [12] = read-out: Vascular endothelial growth factor receptor 2 (Homo sapiens) (UniProt P35968); experiment: BSK_4H_VEGFRII: BioMAP Diversity Plus: 4H Assay for Vascular endothelial growth factor receptor 2 (VEGFR2) Biomarker Activity (AID 2283031); conditions: primary human endothelial cells (HUVEC); actives raise or lower the signal
# Procedure, shortened: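 ELISA read-out of VEGFRII in primary human umbilical vein endothelium, taken 24 h after chemical treatment. Responses are expressed relative to DMSO, with bidirectional fitting.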
# [13] = read-out: Human Leukocyte Antigen - DR isotype (HLADR), HLA-DRA (gene 3122); experiment: BSK_BE3C_HLADR: BioMAP Diversity Plus: BE3C Assay for Human Leukocyte Antigen - DR isotype (HLADR) Biomarker Activity (AID 2283032); conditions: primary human bronchial epithelial cells; actives raise or lower the signal
# Procedure, shortened: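 ELISA read-out of HLA-DR on human lung bronchial epithelial primary cells, measured 24 h post-dosing. Both increases and decreases were scored relative to DMSO vehicle.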
# [14] = read-out: Vascular cell adhesion molecule 1 (VCAM1), VCAM1 (gene 7412); experiment: BSK_4H_VCAM1: BioMAP Diversity Plus: 4H Assay for Vascular cell adhesion molecule 1 (VCAM1) Biomarker Activity (AID 2283033); conditions: primary human endothelial cells (HUVEC); actives raise or lower the signal;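 note: cell-surface VCAM-1 protein measured by ELISA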
# Procedure, shortened: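 ELISA read-out of VCAM-1 on human umbilical vein endothelium 24 hours after chemical dosing; gain or loss of signal was fitted relative to DMSO, with sulforhodamine B staining of parallel cultures flagging overt cytotoxicity.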
# [15] = read-out: Interferon-gamma inducible Protein 10 (IP10), CXCL10 (gene 3627); experiment: BSK_BE3C_IP10: BioMAP Diversity Plus: BE3C Assay for Interferon-gamma inducible Protein 10 (IP10) Biomarker Activity (AID 2283034); conditions: primary human bronchial epithelial cells; actives raise or lower the signal
# Procedure, shortened: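 Chemical is dosed onto human lung bronchial epithelial primary cells, cultures are incubated 24 h, and IP-10 is then quantified by ELISA. Gain or loss of signal is fitted in both directions relative to DMSO.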
# [16] = read-out: Monokine induced gamma interferon (MIG), CXCL9 (gene 4283); experiment: BSK_BE3C_MIG: BioMAP Diversity Plus: BE3C Assay for Monokine induced gamma interferon (MIG) Biomarker Activity (AID 2283035); conditions: primary human bronchial epithelial cells; actives raise or lower the signal;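 note: MIG protein measured by ELISA in BE3C cultures after 24 h of dosing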
# Procedure, shortened: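 Primary human bronchial epithelial cells treated for 24 h; MIG levels measured by ELISA, fitted bidirectionally versus DMSO. Parallel SRB total-protein staining assessed cytotoxicity.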
# [17] = read-out: Transforming growth factor beta 1 (TGFb1), TGFB1 (gene 7040); experiment: BSK_BE3C_TGFb1: BioMAP Diversity Plus: BE3C Assay for Transforming growth factor beta 1 (TGFb1) Biomarker Activity (AID 2283036;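 note: TGF-b1 protein level measured by ELISA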); conditions: primary human bronchial epithelial cells; actives raise or lower the signal
# Procedure, shortened: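 Primary human lung bronchial epithelial cells; compound exposure 24 h; TGF-b1 by ELISA; bidirectional fit, DMSO baseline. Parallel SRB total-protein staining for cytotoxicity.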
# [18] = read-out: Plasminogen activator inhibitor-1 (PAI1), SERPINE1 (gene 5054); experiment: BSK_BE3C_PAI1: BioMAP Diversity Plus: BE3C Assay for Plasminogen activator inhibitor-1 (PAI1) Biomarker Activity (AID 2283037); conditions: primary human bronchial epithelial cells; actives raise or lower the signal
# Procedure, shortened: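 Primary human lung bronchial epithelial cells; chemical dosing; 24 h; PAI-1 measured by ELISA; bidirectional fit referenced to DMSO as negative control.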
# [19] = read-out: urokinase plasminogen activator (uPA), PLAU (gene 5328); experiment: BSK_BE3C_uPA: BioMAP Diversity Plus: BE3C Assay for urokinase plasminogen activator (uPA) Biomarker Activity (AID 2283038); conditions: primary human bronchial epithelial cells; actives raise or lower the signal;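 note: uPA protein level quantified by ELISA in cell cultures; uPA read one day after compound addition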
# Procedure, shortened: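 Bronchial epithelial cells (human, primary); chemical 24 h; uPA by ELISA; bidirectional fit vs DMSO. SRB (0.1%, after 10% TCA fixation, 560 nm) in parallel cultures for cytotoxicity.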
# [20] = read-out: Urokinase-type plasminogen activator receptor (uPAR), PLAUR (gene 5329); experiment: BSK_BE3C_uPAR: BioMAP Diversity Plus: BE3C Assay for Urokinase-type plasminogen activator receptor (uPAR) Biomarker Activity (AID 2283039); conditions: primary human bronchial epithelial cells; actives raise or lower the signal;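 note: cells exposed to compound for one day before measurement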
# Procedure, shortened: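 Human bronchial epithelial primary cells; chemical exposure 24 h; uPAR by ELISA; bidirectional fit vs DMSO control.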
# Sequence of human Vitamin D Receptor (VDR), VDR (gene 7421) (P11473 whole entry, looked up, the tested form may be a part): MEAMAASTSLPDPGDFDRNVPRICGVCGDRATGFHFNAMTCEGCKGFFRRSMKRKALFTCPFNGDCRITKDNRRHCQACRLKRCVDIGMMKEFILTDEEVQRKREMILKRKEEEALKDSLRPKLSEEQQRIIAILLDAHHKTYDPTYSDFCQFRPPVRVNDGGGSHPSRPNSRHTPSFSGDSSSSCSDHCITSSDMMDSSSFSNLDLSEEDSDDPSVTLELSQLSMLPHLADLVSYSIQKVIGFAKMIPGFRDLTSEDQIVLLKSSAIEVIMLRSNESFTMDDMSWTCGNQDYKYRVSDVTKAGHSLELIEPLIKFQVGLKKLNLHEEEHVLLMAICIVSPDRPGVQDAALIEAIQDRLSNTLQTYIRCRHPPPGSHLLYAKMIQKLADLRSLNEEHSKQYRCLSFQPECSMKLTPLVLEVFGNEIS
compound,measurement,setting,value
Cc1cccc(O)c1C,outcome,[1],inactive
same,outcome,[2],inactive
same,outcome,[3],inactive
same,outcome,[4],inactive
same,outcome,[5],inactive
same,outcome,[6],inactive
same,outcome,[7],inactive
same,outcome,[8],inactive
same,outcome,[9],inactive
same,outcome,[10],inactive
same,outcome,[11],inactive
same,outcome,[12],inactive
same,outcome,[13],inactive
same,outcome,[14],inactive
same,outcome,[15],inactive
same,outcome,[16],inactive
same,outcome,[17],inactive
same,outcome,[18],inactive
same,outcome,[19],inactive
same,outcome,[20],inactive
Cc1nc(-c2ccccn2)ncc1C(=O)Nn1cc(C)c2cc(F)ccc21,outcome,[1],inactive
same,outcome,[2],inactive
same,outcome,[3],inactive
same,AC50,[4],20 µM (active)
same,outcome,[5],inactive
same,outcome,[6],inactive
same,outcome,[7],inactive
same,outcome,[8],inactive
same,outcome,[9],inactive
same,outcome,[10],inactive
same,outcome,[11],inactive
same,outcome,[12],inactive
same,outcome,[13],inactive
same,outcome,[14],inactive
same,outcome,[15],inactive
same,outcome,[16],inactive
same,outcome,[17],inactive
same,outcome,[18],inactive
same,outcome,[19],inactive
same,outcome,[20],inactive
C[C@]12C=CC(=O)C=C1CC[C@H]1[C@@H]3C[C@@H](O)[C@](O)(C(=O)CO)[C@@]3(C)C[C@H](O)[C@@]12F,outcome,[1],inactive
same,outcome,[2],inactive
same,outcome,[3],inactive
same,outcome,[4],inactive
same,outcome,[5],inactive
same,outcome,[6],inactive
same,outcome,[7],inactive
same,outcome,[8],inactive
same,outcome,[9],inactive
same,outcome,[10],inactive
same,outcome,[11],inactive
same,outcome,[12],inactive
same,outcome,[13],inactive
same,outcome,[14],inactive
same,outcome,[15],inactive
same,outcome,[16],inactive
same,outcome,[17],inactive
same,outcome,[18],inactive
same,outcome,[19],inactive
same,outcome,[20],inactive
O=C(NO)C1(NS(=O)(=O)c2ccc(Oc3ccc(F)cc3)cc2)CCOCC1,outcome,[1],inactive
same,outcome,[2],inactive
same,outcome,[3],inactive
same,outcome,[4],inactive
same,outcome,[5],inactive
same,outcome,[6],inactive
same,outcome,[7],inactive
same,outcome,[8],inactive
same,outcome,[9],inactive
same,outcome,[10],inactive
same,outcome,[11],inactive
same,outcome,[12],inactive
same,outcome,[13],inactive
same,outcome,[14],inactive
same,outcome,[15],inactive
same,outcome,[16],inactive
same,outcome,[17],inactive
same,outcome,[18],inactive
same,outcome,[19],inactive
same,outcome,[20],inactive
CCCC(CCC)C(=O)O,outcome,[1],inactive
same,outcome,[2],inactive
same,outcome,[3],inactive
same,outcome,[4],inactive
same,outcome,[5],inactive
same,outcome,[6],inactive
same,outcome,[7],inactive
same,outcome,[8],inactive
same,outcome,[9],inactive
same,outcome,[10],inactive
same,outcome,[11],inactive
same,outcome,[12],inactive
same,outcome,[13],inactive
same,outcome,[14],inactive
same,outcome,[15],inactive
same,outcome,[16],inactive
same,outcome,[17],inactive
same,outcome,[18],inactive
same,outcome,[19],inactive
same,outcome,[20],inactive
CC(C)CCCCCCOC(=O)C1CCCCC1C(=O)OCCCCCCC(C)C (stereo not given),outcome,[1],inactive
same,outcome,[2],inactive
same,outcome,[3],inactive
same,outcome,[4],inactive
same,outcome,[5],inactive
same,outcome,[6],inactive
same,outcome,[7],inactive
same,outcome,[8],inactive
same,outcome,[9],inactive
same,outcome,[10],inactive
same,outcome,[11],inactive
same,outcome,[12],inactive
same,outcome,[13],inactive
same,outcome,[14],inactive
same,outcome,[15],inactive
same,outcome,[16],inactive
same,outcome,[17],inactive
same,outcome,[18],inactive
same,outcome,[19],inactive
same,outcome,[20],inactive
